From PubChem BioAssay (EPA / NIEHS)
Results filed as inconclusive are left out. Calls of active or inactive are those of the source. Rule for the calls, unless noted: active = hit-call score of the fitted dose curve at least 0.9, where 1 is the maximum; inactive = score below 0.9.

Assays:
THRB (gene 7068) [1] = biological target: THRB (gene 7068) (UniProt P10828); test: TOX21_TRB_COA_Antagonist_Followup_ratio: Tox21 Thyroid Hormone Receptor beta Antagonism through Coactivator Recruitment Follow-Up Assay, Ratio (AID 2283967; active = hit-call score of the fitted dose curve at least 0.9, where 1 is the maximum)
Method in brief: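 Coactivator recruitment to the GST-tagged TRb ligand-binding domain (5.0 nM) was read as the 520/495 nm TR-FRET ratio, using 200 nM fluorescein SRC-2 peptide and 2 nM terbium anti-GST. Scaled between DMSO and T3 wells; loss of signal fitted.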

[2] = CCTE_Harrill_HTTr_Viability_DMEM_6hr: (Pilot) CCTE's 6-hour Cell Viability Assessment for the High-Throughput Transcriptomics (HTTr) Platform, in MCF-7 cells cultured in DMEM + 10% fetal bovine serum, Harrill Lab (AID 2283973)
Method in brief: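 Propidium iodide uptake imaged by high-content analysis after six hours of chemical treatment in an eight-concentration series. Cells: MCF-7 grown in DMEM with 10% fetal bovine serum; DMSO as baseline.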

[3] = CCTE_Harrill_HTTr_Viability_DMEM_12hr: (Pilot) CCTE's 12-hour Cell Viability Assessment for the High-Throughput Transcriptomics (HTTr) Platform, in MCF-7 cells cultured in DMEM + 10% fetal bovine serum, Harrill Lab (AID 2283974)
Method in brief: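 Propidium iodide dye exclusion imaged by high-content microscopy after 12 h chemical exposure (eight concentrations) of MCF-7 cells grown in DMEM plus 10% FBS; values fitted in both directions relative to DMSO.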

[4] = CCTE_Harrill_HTTr_Viability_DMEM_24hr: (Pilot) CCTE's 24-hour Cell Viability Assessment for the High-Throughput Transcriptomics (HTTr) Platform, in MCF-7 cells cultured in DMEM + 10% fetal bovine serum, Harrill Lab (AID 2283975)
Method in brief: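 Pilot study: propidium iodide dye exclusion, imaged by high content microscopy, after 24 h compound exposure (eight concentrations) in MCF-7 cultured in DMEM + 10% fetal bovine serum; DMSO served as negative control and baseline.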

[5] = CCTE_Harrill_HTTr_Viability_PRF_DMEM_6hr: (Pilot) CCTE's 6-hour Cell Viability Assessment for the High-Throughput Transcriptomics (HTTr) Platform, in MCF-7 cells cultured phenol red-free DMEM + 10% charcoal-stripped fetal bovine serum, Harrill Lab (AID 2283976)
Method in brief: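 Membrane integrity by high-content imaging of propidium iodide uptake, six hours after dosing with eight concentrations. Cells: MCF-7 grown in phenol red-free DMEM plus 10% charcoal-stripped serum; DMSO serves as baseline for bidirectional fits.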

[6] = CCTE_Harrill_HTTr_Viability_PRF_DMEM_12hr: (Pilot) CCTE's 12-hour Cell Viability Assessment for the High-Throughput Transcriptomics (HTTr) Platform, in MCF-7 cells cultured in phenol red-free DMEM + 10% charcoal-stripped fetal bovine serum, Harrill Lab (AID 2283977)
Method in brief: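 Membrane integrity was scored via propidium iodide dye exclusion imaging, fitted in both directions relative to DMSO. Compounds ran as eight-point dilutions for 12 hours on MCF-7 grown in phenol red-free DMEM plus 10% charcoal-stripped serum.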

THRB (gene 7068) [7] = biological target: THRB (gene 7068) (UniProt P10828); test: TOX21_TRB_COA_Agonist_Followup_ratio: Tox21 Thyroid Hormone Receptor beta Agonism through Coactivator Recruitment Follow-Up Assay, Ratio (AID 2283963)
Method in brief: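 Cell-free TR-FRET coactivator recruitment: GST-tagged TRβ LBD (5.0 nM) with 0.10% BSA incubated with compound, then fluorescein-SRC-2 peptide (200 nM) and Tb-anti-GST antibody (2 nM) added. 520:495 nm ratio normalized to DMSO (0%) and T3 (100%).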

[8] = biological target: Retinoic acid receptor RXR-alpha (Homo sapiens) (UniProt P19793); test: TOX21_TR_RXR_BLA_Agonist_Followup_ratio: Tox21 Thyroid Hormone Receptor beta Retinoid X Receptor alpha (RXRa) Agonism Beta-lactamase (BLA) Follow-Up Assay, Ratio (AID 2283968; active = hit-call score of the fitted dose curve at least 0.9, where 1 is the maximum)
Method in brief: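 Agonism is scored as an increase in the 460:530 nm beta-lactamase substrate ratio over DMSO in RXRa-UAS-bla HEK293T cells exposed for 16 h to 11 compound concentrations.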

[9] = TOX21_TR_RXR_BLA_Agonist_Followup_viability: Viability Assessment in the Tox21 Thyroid Hormone Receptor beta Retinoid X Receptor alpha (RXRa) Agonism Beta-lactamase (BLA) Follow-Up Assay (AID 2283970; active = hit-call score of the fitted dose curve at least 0.9, where 1 is the maximum)
Method in brief: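 Luminescent ATP read (CellTiter-Glo) after 16h exposure of RXRa-UAS-bla HEK293T cells at 37C/5% CO2. Activity normalized to DMSO; signal loss scored as reduced viability.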

[10] = biological target: Retinoic acid receptor RXR-alpha (Homo sapiens) (UniProt P19793); test: TOX21_TR_RXR_BLA_Antagonist_Followup_ratio: Tox21 Thyroid Hormone Receptor beta Retinoid X Receptor alpha (RXRa) Antagonism Beta-lactamase (BLA) Follow-Up Assay, Ratio (AID 2283972; active = hit-call score of the fitted dose curve at least 0.9, where 1 is the maximum)
Method in brief: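 HEK293T RXRa-bla, 2% charcoal-stripped FBS medium, 16 h compound exposure at 37C, qHTS 11 conc x3. CCF4 FRET ratio ch2/ch1 (460:530), DMSO = baseline, loss-of-signal fit.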

Measured: AC50

Sequence of Retinoic acid receptor RXR-alpha (Homo sapiens) (P19793 whole entry, looked up): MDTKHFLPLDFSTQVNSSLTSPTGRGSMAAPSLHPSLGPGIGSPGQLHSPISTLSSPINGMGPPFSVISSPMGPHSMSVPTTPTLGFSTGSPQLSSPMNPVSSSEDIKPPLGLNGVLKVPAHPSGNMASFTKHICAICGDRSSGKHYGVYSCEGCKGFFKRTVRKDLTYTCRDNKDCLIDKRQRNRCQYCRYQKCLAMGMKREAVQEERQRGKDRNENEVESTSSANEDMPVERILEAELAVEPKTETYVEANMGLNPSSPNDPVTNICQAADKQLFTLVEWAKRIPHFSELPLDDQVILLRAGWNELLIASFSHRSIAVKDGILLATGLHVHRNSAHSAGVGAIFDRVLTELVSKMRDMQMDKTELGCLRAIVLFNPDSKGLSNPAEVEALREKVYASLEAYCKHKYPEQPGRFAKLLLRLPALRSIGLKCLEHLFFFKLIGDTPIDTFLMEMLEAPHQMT
Sequence of THRB (gene 7068) (P10828 whole entry, looked up, the tested form may be a part): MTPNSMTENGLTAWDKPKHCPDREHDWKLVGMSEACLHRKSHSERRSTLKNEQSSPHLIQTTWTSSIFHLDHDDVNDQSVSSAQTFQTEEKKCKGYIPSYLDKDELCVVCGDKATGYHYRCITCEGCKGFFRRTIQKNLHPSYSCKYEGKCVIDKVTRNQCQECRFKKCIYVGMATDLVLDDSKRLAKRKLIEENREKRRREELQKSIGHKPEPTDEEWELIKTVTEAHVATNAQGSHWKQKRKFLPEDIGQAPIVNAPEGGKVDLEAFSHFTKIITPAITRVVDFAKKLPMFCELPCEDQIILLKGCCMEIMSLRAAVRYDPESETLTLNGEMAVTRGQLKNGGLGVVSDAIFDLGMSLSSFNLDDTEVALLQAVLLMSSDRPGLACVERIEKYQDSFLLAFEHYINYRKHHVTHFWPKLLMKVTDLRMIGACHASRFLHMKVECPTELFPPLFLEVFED

CC(=O)[C@H]1CC[C@H]2[C@@H]3CCC4=CC(=O)CC[C@]4(C)[C@H]3CC[C@]12C
inactive: THRB (gene 7068) [1]

CC(C)(c1ccc(O)cc1)c1ccc(O)cc1
inactive: [2] | [3] | [4] | [5] | [6]

N[C@@H](Cc1cc(I)c(Oc2ccc(O)c(I)c2)c(I)c1)C(=O)O
inactive: [2] | [3] | [4] | [5] | [6]

COC(=O)c1ccc(I)cc1S(=O)(=O)NC(=O)Nc1nc(C)nc(OC)n1
inactive: THRB (gene 7068) [7] | [8] | [9]

CCCN(CCC)C(=O)SCC
inactive: THRB (gene 7068) [7] | [8]

C=CCOC(Cn1ccnc1)c1ccc(Cl)cc1Cl (stereo unspecified)
inactive: [2] | [3] | [4] | [5] | [6]

Cc1nn(C)c(Oc2ccccc2)c1C=NOCc1ccc(C(=O)OC(C)(C)C)cc1
inactive: [2] | [3] | [4] | [5] | [6]

CCNc1nc(N)nc(Cl)n1
inactive: THRB (gene 7068) [7] | [8] | [9]

S=C([S-])NCCNC(=S)[S-].[Mn+2]
inactive: [2] | [3] | [4] | [5] | [6]

CC(C)CCCCCCc1ccc(O)cc1
active: [3] 55.5 µM | [4] 69.4 µM | [5] 55.7 µM | [6] 69.2 µM
inactive: [2]

C[C@]12CC[C@@H]3c4ccc(O)cc4C[C@@H](CCCCCCCCCS(=O)CCCC(F)(F)C(F)(F)F)[C@H]3[C@@H]1CC[C@@H]2O (stereo partly specified)
not listed: THRB (gene 7068) [7] | [8] | [9]
inactive: all other assays above
